From PubChem BioAssay AID463173 (ICCB-Longwood Screening Facility, Harvard Medical School, 2010)
Among all 52,000 compounds or so, about 1,700 (3.3%) were called active. Many of the other results were omitted from the sample, so actives are more common in it than they were. Values without a mark were called inactive. Rule as the data show it: active = survival mostly below about 52% (no sharp cut-off); inactive = mostly above about 56%.

system: Wild type; assay: growth inhibition of S. aureus wild type versus tarO mutant, primary screen, teichoic acid synthesis inhibitors, RN4220, OD600 (AID 463173); details: S. aureus RN4220 wild type/DeltatarO growth, OD600, 18 h, stronger effect = lower value, screened at 18.75 µg/mL (by protocol)

SMILES | survival
O=C(CSc1nc2ccccc2o1)NC1CC1 | 86%
CCc1ccccc1N(C)C(=O)c1cc2c(s1)-c1c(C)cccc1OC2 | 69%
Cc1cccc2nc(Cn3c(=O)n(-c4ccc(Cl)cc4)c(=O)c4c5c(sc43)CCC5)cc(=O)n12 | 121%
CCOC(=O)c1c(C)oc2ncnc(N3CCN(c4ccccc4)CC3)c12 | 68%
COc1ccc(N2CCN(CC(=O)c3ccc(OC)c(OC)c3)CC2)cc1 | 106%
CCCCOc1ccc(Cn2c(=O)oc3ccc(C)cc32)cc1 | 58%
COc1ccccc1NC(=O)C(=O)NCC(c1ccc2c(c1)OCO2)N1CCN(C)CC1 (configuration not stated) | 81%
CCCCN(CC)C(=O)CSc1c2c(nc3ccc(Cl)cc13)CCCC2 | -2% (active)
Cc1cc(C)cc(Nc2nnc(-n3nc(C)cc3C)c3ccccc23)c1 | 86%
O=C(CCS(=O)(=O)c1cc2c(cc1Cl)NC(=O)CO2)NCc1ccccc1Cl | 88%
COc1ccc(NC(=O)C(CC(C)C)NC(=O)C2CCCCC2)c(OC)c1 (configuration not stated) | 63%
Cc1ccc(CSCC(=O)N2CCN(c3ccccc3F)CC2)cc1 | 45%
O=C(CSc1nccn1Cc1ccccc1)Nc1nc2ccccc2s1 | 121%
CN(C)C(=O)c1ccc(N(C)S(=O)(=O)c2ccccc2)cc1 | 113%
CCc1ccccc1NS(=O)(=O)c1ccc2[nH]cc(C(=O)NC3CCCC3)c(=O)c2c1 | 42%
COc1ccc(OC)c(NC(=O)c2cc(S(=O)(=O)NCCc3ccc(Cl)cc3)ccc2F)c1 | 79%
CCCn1c2ccccc2c2cnn(CC(=O)N3CCC(C(=O)OCC)CC3)c(=O)c21 | 87%
CCc1ccc(-c2cc(C)no2)cc1S(=O)(=O)Nc1ccc(C)cn1 | 14% (active)
COc1ccc(-c2nc(S(=O)(=O)c3ccccc3)c(N3CCC(C)CC3)o2)cc1 | 89%
Cc1cc(-n2c(C)nc3ccccc3c2=O)ccc1NC(=O)c1ccccc1[N+](=O)[O-] | 88%
Cn1nnc2c(NCc3ccccc3)ncnc21 | 0% (active)
Cc1cc(C)n(-c2nc3ccccc3nc2Nc2cccc(C)c2C)n1 | 7% (active)

SMILES | survival
CC(C)(C)OC(=O)N1CCC(c2c(C(=O)NCc3ccccc3)cnn2-c2ccc(F)cc2)CC1 | 133%
CCOC(=O)N1CCc2c(sc(NCc3sccc3C)c2C(=O)Nc2cc(OC)ccc2OC)C1 | 65%
COc1ccc(-c2cn3c(n2)sc2cc(C(=O)NCCCN4CCCCC4)ccc23)cc1 | 81%
COc1ccc2c(c1)c1c(c(=O)n(-c3ccc(C)cc3)c(=O)n1CC(=O)Nc1cc(C)ccc1C)n2C | 115%
O=C(CSc1nc2c(c(=O)[nH]1)CN(Cc1ccc3c(c1)OCO3)CC2)Nc1ccccc1Cl | 81%
CNC(=O)C(=O)NCC(c1ccc2c(c1)OCO2)N1CCOCC1 (configuration not stated) | 113%
CCC(CC)c1nn2c(=O)cc(COc3ccc(NC(=O)c4ccc(Cl)cc4)cc3)nc2s1 | 86%
Cc1ccccc1CSc1cn(CCNC(=O)c2cccs2)c2ccccc12 | 79%
CCc1c(C)nc2nc(-c3ccccc3)nn2c1NCc1ccc(C)cc1 | -1% (active)
Cc1cc(C(=O)NCc2ccccc2C)c2c(C)nn(-c3cccc(F)c3)c2n1 | 76%
COc1ccc(CCNC(=O)c2ccc3c(c2)ncn3-c2ccc(C(C)C)cc2)cc1OC | 80%
Cc1ccc(-n2nc3c(=O)n(C(C)C(=O)NCc4ccc(OC(C)C)cc4)nc(C)c3c2C)cc1 (configuration not stated) | 93%
COc1cc(C)ccc1OCCSc1nc(-c2cccc(C)c2)nc2cc(=O)[nH]n12 | 88%
CCc1nn(CC(=O)NC(C)c2ccccc2)c(=O)c2cc3sccc3n12 (configuration not stated) | 91%
Cc1cc(Nc2cc(Cl)ccc2C)n2nc(-c3ccccc3)nc2n1 | 93%
COc1ccc(-c2nnc(SCC(=O)NCCC(C)C)nc2-c2ccc(OC)c(OC)c2)cc1OC | 71%
CCOC(=O)CNC(=O)N1CCN(S(=O)(=O)c2ccc3c(ccn3C)c2)CC1 | 0% (active)
CCOC(=O)c1c(Nc2ccc(C)cc2)nnc(-c2ccccc2)c1-c1ccccc1 | 2% (active)
COc1ccc(-c2nc3ccccc3o2)cc1NC(=O)C(C)(C)Oc1ccc(Br)cc1 | 0% (active)
Cc1ccc(CSc2nc3ccsc3c(=O)n2CCC(C)C)cc1 | -6% (active)
Cc1ccc(CNC(=O)CCc2c(C)c3ccc(O)c(C)c3oc2=O)cc1 | 87%
CC(C)c1ccc2oc(-c3cc(NC(=O)c4cccs4)ccc3Cl)nc2c1 | 7% (active)

SMILES | survival
Cc1csc2nc(-c3cccc(NC(=O)c4c(F)cccc4F)c3)cn12 | 121%
Cc1ccc(Cn2c(CNC(=O)Cc3cccc([N+](=O)[O-])c3)nc3cccnc32)cc1 | 67%
Cc1ccc2[nH]c3c(=O)n(CC(=O)N(C)Cc4ccccc4)ncc3c2c1 | -3% (active)
Cc1ccc(S(=O)(=O)c2nc(-c3cccs3)oc2N2CCCCC2)cc1 | 50%
COCCNC(=O)c1cnn(-c2cccc(C)c2)c1-n1cccc1 | 99%
COc1ccc(C2=NS(=O)(=O)N(C)C(C(=O)Nc3ccc(OC(F)(F)F)cc3)=C2)cc1 | 55%
CCN(c1ccccc1)S(=O)(=O)c1ccc(NC(=O)c2nc(S(C)(=O)=O)ncc2Cl)cc1 | 0% (active)
Cc1c(Cl)cccc1NC(=O)c1ccc2c(c1)nnn2C1CCCC1 | 120%
Cc1ccc(-n2nc(CO)c(C(=O)NCCC(C)C)n2)cc1C | 116%
COC(=O)c1ccc(Cn2c(SCC(=O)Nc3ccc(F)cc3)nc3ccccc32)cc1 | 55%
Cc1ccc2oc(C(=O)Nc3nc(-c4ccc(F)cc4)ns3)c(C)c2c1 | 87%
COc1ccc(NC(=O)C2CCN(C(=O)c3sc4nc[nH]c(=O)c4c3C)CC2)c(OC)c1 | 81%
CC1CCN(CC(=O)N2CCN(c3ccccc3)CC2)CC1 | 106%
CCOc1cccc2cc(-c3nc4sc5c(c4c(=O)[nH]3)CCC(C)C5)c(=O)oc12 (configuration not stated) | 119%
COc1ccc(NS(=O)(=O)c2ccc3c(c2)[C@H]2C=CC[C@H]2[C@@H](c2ccc(C(=O)O)cc2)N3)cc1 | 68%
COCCCNC(=O)C1CCN(c2nn3cc(-c4ccc(F)cc4)nc3s2)CC1 | 88%
COC(=O)c1c(NC(=O)CCCOc2cccc(C)c2)sc2c1CCC2 | 12% (active)
COC(=O)CNC(=O)N1CCN(S(=O)(=O)c2ccc3c(ccn3C)c2)CC1 | 79%
CCOc1ccccc1CNC(=O)Cn1ncn2nc(-c3cccs3)cc2c1=O | 93%
CCSc1oc(-c2cccs2)nc1S(=O)(=O)c1ccc(Br)cc1 | 51%
COc1cccc(CNC(=O)c2ccc3nc(-c4ccccc4)c(-c4ccccc4)nc3c2)c1OC | 71%
O=C(Nc1cc(-c2nc3ccccc3o2)ccc1Cl)c1ccc(Br)o1 | 65%

SMILES | survival
CCOC(=O)c1c(NC(=O)CCCOc2ccc(C(C)(C)C)cc2)sc2c1CCCC2 | 9% (active)
COc1cccc(CN2C(=O)c3ccccc3Sc3ccc(C(=O)OCc4ccco4)cc32)c1 | 72%
CCOc1ccc(NC(=O)C(=O)NCCc2csc3nc(-c4ccccc4F)nn23)cc1 | -3% (active)
COC(=O)CSc1nc2cc(OC)c(OC)cc2cc1C | 110%
CN(C)C(=O)Cn1c2[n+](c3ccccc31)CC(O)CS2 (configuration not stated) | 103%
CCOC(=O)c1sc2cccc(F)c2c1S(=O)(=O)Nc1ccccc1F | 124%
CCOC(=O)N1CCN(C(=O)c2c(C)nn(-c3cccc(C)c3)c2-n2cccc2)CC1 | -3% (active)
Cc1ccc(O)c(-c2n[nH]c3c2C(c2ccccc2F)N(Cc2ccco2)C3=O)c1 (configuration not stated) | 11% (active)
COC(=O)CSc1nc(-c2ccccc2)cc(C(F)(F)F)n1 | 111%
O=S1(=O)c2ccccc2N(Cc2ccccc2Cl)c2ccccc21 | 80%
Cc1ccc(S(=O)(=O)Nc2cccc(-c3ccc(N4CCCCC4)nn3)c2)s1 | 64%
COc1ccc(-c2ccc(NS(=O)(=O)c3cccc(Cl)c3)cc2)nn1 | 82%
COC(=O)c1ccc(NC(=O)c2cccc3c2C(=O)N(C2CCCCC2)C3)cc1 | 88%
O=C(O)c1ccc(-c2nc3ccccc3[nH]2)cc1 | 106%
O=C(Nc1cccc(C(F)(F)F)c1)Nc1cccs1 | 4% (active)
CC(C)c1ccc(NC(=O)Cc2ccc(NC(=O)N3CCCCc4ccccc43)cc2)cc1 | 110%
O=C1c2[nH]nc(-c3ccccc3O)c2C(c2ccccc2F)N1Cc1ccncc1 (configuration not stated) | 93%
Cc1ccc(CNC(=O)CCC(=O)N2CC3CCCN3c3ccccc32)cc1 (configuration not stated) | 82%
Cn1c(-c2ccccc2)nc2cc(N)ccc21 | 105%
Cc1ccc(CNC(=O)C2COc3ccccc3C2)cc1 (configuration not stated) | 121%
COc1ccc(-c2cc(C(F)(F)F)nc(SCC(=O)NCc3ccc(OC)c(OC)c3)n2)cc1 | 97%
